FBW7 activator: human FBW7 E3 ligase activation, primary screen; normalized activity (activation), % at 26.1 µM; AID 1259310; AlphaScreen FBW7–phospho-cyclin E peptide binding, activator screen; 650,000 tested, 0.13% active; in the data active means normalized activity above about 1.9%;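 further: purified mutant Fbw7 with reduced substrate affinity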
Target sequence (Q969H0 whole entry, looked up): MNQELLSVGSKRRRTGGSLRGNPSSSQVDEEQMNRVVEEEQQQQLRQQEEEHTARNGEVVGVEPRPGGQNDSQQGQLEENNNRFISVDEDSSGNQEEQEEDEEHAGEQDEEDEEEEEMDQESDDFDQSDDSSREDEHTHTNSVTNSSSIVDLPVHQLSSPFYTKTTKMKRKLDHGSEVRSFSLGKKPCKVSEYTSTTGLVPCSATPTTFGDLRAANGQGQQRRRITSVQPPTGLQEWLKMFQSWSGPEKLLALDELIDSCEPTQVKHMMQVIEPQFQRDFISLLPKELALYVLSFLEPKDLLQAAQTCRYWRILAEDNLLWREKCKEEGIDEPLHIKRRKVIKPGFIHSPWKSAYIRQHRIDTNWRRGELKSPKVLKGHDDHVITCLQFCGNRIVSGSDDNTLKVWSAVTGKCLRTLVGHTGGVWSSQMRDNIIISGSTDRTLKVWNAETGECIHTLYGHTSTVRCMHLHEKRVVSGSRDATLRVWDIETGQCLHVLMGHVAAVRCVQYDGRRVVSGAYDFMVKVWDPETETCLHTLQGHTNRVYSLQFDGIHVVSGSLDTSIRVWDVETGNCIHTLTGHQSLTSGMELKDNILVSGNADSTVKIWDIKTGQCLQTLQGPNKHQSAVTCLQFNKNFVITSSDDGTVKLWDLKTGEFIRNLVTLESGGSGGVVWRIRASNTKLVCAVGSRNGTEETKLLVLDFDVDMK
MITF primary: blocks human microphthalmia-associated transcription factor; AlphaScreen MITF homodimerization, bead proximity signal; O75030; inhibition, % at 2.6 µM; 650,000 tested, 0.91% active; in the data active means inhibition above about 50%;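 further: 0% = vehicle wells with protein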
TEAD-YAP inh: TEAD-YAP interaction inhibition; AID 1259422; 640,000 tested, 1.4% active; inhibition, % at 9.12 µM; HEK-TIYL cells, TEAD-Gal4/YAP UAS-luciferase luminescence; in the data active means inhibition above about 32%;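 further: 0% = median of test compound wells and 100% = reference inhibitor wells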
GPR151 ag: activates the human receptor GPR151; Q8TDV0; PathHunter beta-arrestin GPR151 cells, luminescence; activation, % at 11.2 µM; 650,000 tested, 1% active; in the data active means activation above about 4.9%;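 further: 0% = median of compound wells and 100% = cells with positive control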
Numbers without * were called inactive. Only some compounds are listed: those with a hit (about 3.5% of all), similar ones and a draw of the others.

Cc1cc(C(=O)COC(=O)c2cccc(NS(C)(=O)=O)c2)c(C)n1CC1CCCO1 (stereo not given) was read as FBW7 activator -0.2, MITF primary 4.2, TEAD-YAP inh 57.8* and GPR151 ag 1.9.
Screening CC(=O)NC1=NC(=O)/C(=C/c2cc(C)n(-c3cccc(C(=O)O)c3)c2C)S1 returned FBW7 activator -0.7, MITF primary 74.7*, TEAD-YAP inh 17.6 and GPR151 ag 0.7.
Screening CCN(CC)c1ccc2nc3c(nc2c1)C(=O)c1ccccc1C3=O returned FBW7 activator -0.1, MITF primary -12.7, TEAD-YAP inh -39.3 and GPR151 ag 1.1.
For CN(C)CCNC(=O)c1ccc(-c2ccccc2)cc1 the results were FBW7 activator 0.4, MITF primary 3.2, TEAD-YAP inh 35.0* and GPR151 ag -2.1.
For CC(C)(C)C1CCc2c(sc(NC(=O)c3cccc(Cl)c3)c2C(=O)O)C1 (stereo not given) the results were FBW7 activator 0.2, MITF primary 9.1, TEAD-YAP inh 52.7* and GPR151 ag -1.6.
CCc1ccc(-n2c(C)nc3cc(C(=O)NCC4CCCO4)ccc32)cc1 (stereo not given) was read as FBW7 activator -0.1, MITF primary 5.0, TEAD-YAP inh 8.4 and GPR151 ag -0.8.
CCOC(=O)c1[nH]c(C)c(C(=O)OCC(=O)Nc2sccc2C(N)=O)c1C was read as FBW7 activator 0.0, MITF primary -6.3, TEAD-YAP inh 32.3* and GPR151 ag 1.6.
`c1nc(NCC2CCCO2)c2c3c(sc2n1)CCCC3` (stereo not given) gave FBW7 activator 0.1, MITF primary -1.3, TEAD-YAP inh -2.1 and GPR151 ag 1.2.
`Oc1ccc(CCNc2nc(Nc3ccc4ncccc4c3)nc3nc[nH]c23)cc1` gave FBW7 activator 0.1, MITF primary 11.0, TEAD-YAP inh 45.4* and GPR151 ag -0.4.
For CC(C)n1c(N2CCOCC2)nc2c(Nc3ccccc3)ncnc21 the results were FBW7 activator 0.0, MITF primary 10.4, TEAD-YAP inh 1.4 and GPR151 ag 2.4.
Screening CC1CCCCC1NC(=O)c1ccccc1Br (stereo not given) returned FBW7 activator 0.7, MITF primary 11.6, TEAD-YAP inh -1.9 and GPR151 ag 1.2.
`Cc1cc(-n2c(=S)sc3c(=O)[nH]c(SCC(=O)C(C)(C)C)nc32)ccc1Cl` gave FBW7 activator 0.1, MITF primary 4.7, TEAD-YAP inh 4.4 and GPR151 ag 1.1.
Screening CCOC(=O)c1c(N)sc(C(=O)Nc2ccc(C)c(Cl)c2)c1C returned FBW7 activator -0.1, MITF primary 2.6, TEAD-YAP inh 34.8* and GPR151 ag -4.1.
Screening O=C(NC1CCCCC1)NC1(C(=O)NCCCN2CCOCC2)CCCCC1 returned FBW7 activator 1.9*, MITF primary 11.2, TEAD-YAP inh 3.0 and GPR151 ag -0.4.
For COc1ccc(CNC(=O)c2ccc(S(=O)(=O)c3cccc(Cl)c3)c([N+](=O)[O-])c2)cc1 the results were FBW7 activator -0.2, MITF primary 6.0, TEAD-YAP inh 22.7 and GPR151 ag -1.6.
COc1ccc(NS(=O)(=O)c2ccc(Cc3ccc(S(=O)(=O)Nc4ccc(OC)cc4OC)cc3)cc2)c(OC)c1 was read as FBW7 activator 0.7, MITF primary 20.1, TEAD-YAP inh 37.1* and GPR151 ag 0.0.
For Cc1nn(-c2ccccc2)c2sc(C(=O)N/N=C/c3ccc4c(c3)OCO4)cc12 the results were FBW7 activator 0.0, MITF primary -5.6, TEAD-YAP inh -4.3 and GPR151 ag 0.4.
Screening C=CCc1cccc(/C=N/NC(=O)COc2ccccc2)c1O returned FBW7 activator -0.3, MITF primary -3.9, TEAD-YAP inh 6.1 and GPR151 ag -0.3.
Cn1nccc1C(=O)Oc1cccc(/C=N/NC(=O)c2ccccc2O)c1 was read as FBW7 activator 0.1, MITF primary 5.6, TEAD-YAP inh 42.3* and GPR151 ag -3.1.
Screening COC(=O)Cn1cc(/C=C(/C#N)C(=O)Nc2ccccc2)c2ccccc21 returned FBW7 activator 0.1, MITF primary 2.3, TEAD-YAP inh 1.9 and GPR151 ag 0.3.
For COc1ccc(CCN(C)C2CCCN(C(=O)NC3CCCCC3)C2)cc1OC (stereo not given) the results were FBW7 activator 0.0, MITF primary 5.5, TEAD-YAP inh -9.1 and GPR151 ag -0.6.
COc1ccc(OC)c(C2NC(=O)c3[nH]nc(-c4ccc(C)cc4)c32)c1 (stereo not given) was read as FBW7 activator 0.1, MITF primary 7.8, TEAD-YAP inh 61.8* and GPR151 ag 1.5.
Screening O=C(NCc1nnc(SCc2ccccc2)o1)c1ccc(F)cc1 returned FBW7 activator 0.1, MITF primary 7.1, TEAD-YAP inh 58.3* and GPR151 ag -1.2.
Screening O=C(Nc1cccc(O)c1)c1ccc([N+](=O)[O-])cc1Cl returned FBW7 activator -0.1, MITF primary -7.6, TEAD-YAP inh 72.8* and GPR151 ag -0.5.
CN1CCN(/N=C/c2ccc(O)c(O)c2)CC1 was read as FBW7 activator -0.1, MITF primary 79.3*, TEAD-YAP inh 8.4 and GPR151 ag 2.1.
O=C(Nc1nc(-c2ccccn2)cs1)c1cccc(Oc2ccccc2)c1 was read as FBW7 activator -0.1, MITF primary -1.8, TEAD-YAP inh 37.1* and GPR151 ag 2.0.
For CC(=O)N1CCc2cc(Br)cc(S(=O)(=O)Nc3cccc(Cl)c3)c21 the results were FBW7 activator -0.1, MITF primary -10.9, TEAD-YAP inh 4.2 and GPR151 ag -0.6.
For O=C(NCCOc1ccccc1)c1cc(NCc2ccc3c(c2)OCO3)nc2ccccc12 the results were FBW7 activator 0.0, MITF primary 13.4, TEAD-YAP inh -5.5 and GPR151 ag 6.1*.
Screening COCCNc1ccnc2c(-c3cccc(Cl)c3)cnn12 returned FBW7 activator 0.3, MITF primary 10.6, TEAD-YAP inh -2.3 and GPR151 ag 0.1.
For O=C(CSc1nc(=O)n(CCCO)c2c1CCCC2)N1CCN(c2ccccc2)CC1 the results were FBW7 activator 0.2, MITF primary 8.1, TEAD-YAP inh 6.2 and GPR151 ag -1.4.
Screening c1coc(-c2nc3ccccn3c2Nc2ccc3c(c2)OCCO3)c1 returned FBW7 activator -0.3, MITF primary -3.6, TEAD-YAP inh 41.4* and GPR151 ag -1.6.
`C=CCNC(=O)c1ccc(-c2ccco2)nc1N1CCN(C(=O)c2ccco2)CC1` gave FBW7 activator 0.1, MITF primary 7.3, TEAD-YAP inh 11.7 and GPR151 ag 1.0.
CC(C)(C)C(=O)Nc1ccc2oc(-c3cncc(Br)c3)nc2c1 was read as FBW7 activator 0.3, MITF primary 7.5, TEAD-YAP inh 34.7* and GPR151 ag 1.5.
`CC(C)N(CCNc1nc(-c2ccc(N3CCOCC3)nc2)nc2c1ncn2-c1ccsc1)C(C)C` gave FBW7 activator -0.1, MITF primary 6.1, TEAD-YAP inh 42.6* and GPR151 ag -0.2.
C[n+]1ccccc1NCCCN1CCOCC1 was read as FBW7 activator 3.8*, MITF primary -4.1, TEAD-YAP inh 2.8 and GPR151 ag -0.5.
Screening CSc1cccc(C(=O)N2CC(=O)Nc3ccccc32)c1 returned FBW7 activator -0.1, MITF primary -5.3, TEAD-YAP inh 43.3* and GPR151 ag 0.4.
